Common to all, as to test: NCI-60 one-dose screen, 48 h (100 = growth as untreated, 0 = no growth, -100 = all killed)
Holding throughout (settings): 10 µM unless noted

Assay [1] relates to HCT-15 colon.
Assay [2] deals with HT29 colon.
Assay [3] concerns SNB-75 CNS.
Assay [4] relates to SNB-19 CNS.
The subject of assay [5] is U251 CNS.
The subject of assay [6] is PC-3 prostate.
Assay [7] has as its system SK-MEL-5 melanoma.
Assay [8] concerns UACC-62 melanoma.
The subject of assay [9] is LOX IMVI melanoma.
For assay [10], the system named is SK-MEL-28 melanoma.
Assay [11] relates to SK-MEL-2 melanoma.
In assay [12] the test system is EKVX NSCLC.
Assay [13] has as its system UO-31 renal.
The subject of assay [14] is TK-10 renal.
Assay [15] relates to CAKI-1 renal.
Assay [16] deals with A498 renal.
Assay [17] concerns HL-60(TB) leukemia.
The test system of assay [18] is CCRF-CEM leukemia.
For assay [19], the system named is ACHN renal.
For assay [20], the system named is SN12C renal.

Values joined by “and” are separate entries in the source; they are usually repeats but may differ in a detail not shown here. Equal values may be shown once. This is part of a sample that, as a whole, favours compounds with a hit. Of some 83,000 tested, about 20% had one in any assay.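 Treatment: one concentration, 48 hours, 96-well format. Scoring: percent growth, with anything below 10 considered active.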 Active and inactive are the calls of the source.

On to `Oc1ccc(O)c(Cl)c1`, for which the growth in assay [1] was 96.4% (inactive) and 110% (inactive); in [2], 103% (inactive) and 107% (inactive); in [3] it was 72.2% (inactive) and 85.8% (inactive); in assay [4] it was 111% (inactive); in assay [5], 94.6% (inactive) and 101% (inactive); in assay [6] it was 84.3% (inactive) and 94.2% (inactive). Moreover, the growth in assay [7] is 91.3% (inactive) and 95.2% (inactive); in assay [8], 93.9% (inactive) and 101% (inactive); in assay [9], 94.4% (inactive) and 93.9% (inactive); in [10] it was 115% (inactive) and 122% (inactive); in assay [11], 102% (inactive); in assay [12] it was 112% (inactive). The growth is 56.6% (inactive) and 75.2% (inactive) in assay [13]; 124% (inactive) and 110% (inactive) in assay [14]; 93.4% (inactive) and 101% (inactive) in assay [15]; 109% (inactive) and 98.6% (inactive) in assay [16]; 12.3% (inactive) and 94.8% (inactive) in assay [17]; 15.5% (inactive) and 64.5% (inactive) in assay [18].

As for `CO[C@@H]([CH2][Hg][O]C(=O)c1ccccc1)[C@@H]([CH2][Hg][O]C(=O)c1ccccc1)OC`, the growth in assay [1] is -93.1% (active); in assay [2] it was 95.7% (inactive); in assay [3] it was 85.6% (inactive); in [4], 96.5% (inactive); in assay [5] it was 93.3% (inactive); in assay [6], 88.7% (inactive). Moreover, the growth in assay [7] is 86.5% (inactive); in assay [8], 95.2% (inactive); in assay [9], 36% (inactive); in assay [10], 112% (inactive); in [11] it was 105% (inactive); in assay [12], 110% (inactive). Also, the growth in assay [13] is 88.8% (inactive); in assay [14], 128% (inactive); in [19] it was 99% (inactive); in assay [15], 94.3% (inactive); in assay [17], 64.9% (inactive); in assay [18], -6.61% (active).

On to `CCCCCCCCCCCCCCCC[n+]1ccccc1`, for which the growth is 17.1% (inactive) and 15.2% (inactive) in assay [1]; -68.2% (active) and -58.8% (active) in assay [2]; -77.3% (active) and -40.5% (active) in [3]; -88.4% (active) and -62.6% (active) in assay [4]; -90.4% (active) and -76.3% (active) in assay [5]; -48.7% (active) and -80.9% (active) in [6]. For the same compound, the growth in assay [7] was -100% (active) and -94.8% (active); in [8], -68% (active) and -46.2% (active); in assay [9] it was -72.9% (active) and -79.8% (active); in [10], -55% (active) and -30.7% (active); in assay [11] it was -83.3% (active) and -80.1% (active); in assay [12] it was -47.9% (active) and -2.17% (active). Moreover, the growth in assay [20] was -37.9% (active) and -29.2% (active); in [14], -74.4% (active); in assay [19], -23.8% (active) and 7.44% (active); in assay [15], -16.1% (active) and -34.4% (active); in [16], -18.7% (active) and -7.63% (active); in assay [17], -55.7% (active). For the same compound, the growth in [18] is -69% (active) and -43.7% (active).

For the compound `CC1(C)C2CCC1(CS(=O)(=O)O)C(=O)C2` (configuration not stated), the growth is 91.7% (inactive) and 104% (inactive) in assay [1]; 98.2% (inactive) and 108% (inactive) in assay [2]; 95% (inactive) and 82.9% (inactive) in assay [3]; 101% (inactive) and 109% (inactive) in assay [4]; 90.8% (inactive) and 101% (inactive) in assay [5]; 94.6% (inactive) and 94.5% (inactive) in [6]. Moreover, the growth was 105% (inactive) and 115% (inactive) in assay [7]; 88.3% (inactive) and 93.2% (inactive) in assay [8]; 77.1% (inactive) and 100% (inactive) in [9]; 109% (inactive) and 126% (inactive) in assay [10]; 107% (inactive) and 106% (inactive) in [11]; 101% (inactive) and 94.6% (inactive) in assay [12]. For the same compound, the growth in [13] is 86% (inactive) and 110% (inactive); in [14], 96% (inactive) and 87.3% (inactive); in assay [19], 95.9% (inactive) and 105% (inactive); in [15] it was 97.5% (inactive) and 84.5% (inactive); in assay [16] it was 84.3% (inactive) and 96.9% (inactive); in [17], 104% (inactive) and 80.1% (inactive). The growth in assay [18] is 96.1% (inactive) and 103% (inactive).

For `C/C(=C(\c1ccc(OCCN2CCOCC2)cc1)c1ccc(OC(=O)Cc2ccccc2)cc1)c1ccc(Cl)cc1`, the growth in assay [1] is 91.4% (inactive); in assay [2], 77.1% (inactive); in [3], 95.7% (inactive); in assay [4], 96.3% (inactive); in assay [5], 99.2% (inactive); in assay [6], 68.2% (inactive). In addition, the growth in assay [7] was 86.6% (inactive); in assay [8] it was 85.4% (inactive); in [9] it was 98.6% (inactive); in assay [10], 103% (inactive); in assay [11], 81.5% (inactive); in assay [12], 95.4% (inactive). Besides, the growth in assay [13] was 85.5% (inactive); in assay [14], 90.8% (inactive); in assay [19], 112% (inactive); in assay [15], 78.7% (inactive); in [16], 96.8% (inactive); in assay [17], 82.9% (inactive). In addition, in assay [18], the growth is 84.9% (inactive).

As to `CC[CH2][Sn]([Cl])([Cl])[CH2]CC.Oc1ccccc1C=NCCN=Cc1ccccc1O`, the growth is 59.8% (inactive) and 60.4% (inactive) in [1]; 79.1% (inactive) and 58.3% (inactive) in assay [2]; 50.7% (inactive) in assay [3]; 79.2% (inactive) and 67.5% (inactive) in assay [4]; 26% (inactive) and -21.6% (active) in [5]; 84.9% (inactive) and 70.9% (inactive) in assay [6]. For the same compound, the growth in assay [7] was 60.1% (inactive) and 50% (inactive); in [8] it was 39.8% (inactive) and 32.3% (inactive); in assay [9] it was 17.4% (inactive) and -11.1% (active); in [10], 48.3% (inactive) and 45.7% (inactive); in assay [11], 34.1% (inactive) and 13.1% (inactive); in [12] it was 85.2% (inactive) and 75.2% (inactive). Moreover, the growth was 53.9% (inactive) and 32.8% (inactive) in assay [13]; 17.6% (inactive) and -44.9% (active) in assay [14]; 47.8% (inactive) and 29.3% (inactive) in assay [19]; 50.4% (inactive) and 33.6% (inactive) in assay [15]; 7.69% (active) and -34% (active) in assay [16]; 7.92% (active) and 64.9% (inactive) in assay [17]. The growth in assay [18] was 2.05% (active) and 0.18% (active).

Source of the values: PubChem BioAssay (NCI).
